# Several values for one entry are separate records, joined by “and”; a condition that tells them apart may be missing. Identical values can stand only once. This is part of a sample that, as a whole, favours compounds with a hit. Of some 83,000 tested, about 20% had one in any assay.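 A percent growth of 40 corresponds to 60% growth inhibition; 0 means no net growth; -100 means all cells died. Active threshold: below 10.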 Activity calls are given as the source filed them.
# System: NCI-H460 lung
# Assay: NCI-60 one-dose screen, 48 h (100 = growth as untreated, 0 = no growth, -100 = all killed)
# Settings: 10 µM unless noted
row,Compound,growth
1,O=C(/C=C\c1cc(Br)ccc1O)/C=C/c1cc(Br)ccc1O,-34.9% (active)
2,O=Nc1ccccc1N=O,93.5% (inactive)
3,COC(=O)Nc1nc2ccc(C(=O)c3ccccc3)cc2[nH]1,6.48% (active) and 1.24% (active) and -0.135% (active)
4,CCCCCC(CCCCC)C(=O)O,116% (inactive)
5,Oc1c(Br)c(Br)c(O)c(Br)c1Br,120% (inactive)
6,CCCCCCCCCCCCCCCCOP(=O)([O-])OCC[N+](C)(C)C,3.97% (active)
7,CC1SC(=S)N(c2ccc(Cl)cc2)C1=O (configuration not stated),100% (inactive) and 108% (inactive)
8,Cc1ccc2nc(-[n+]3cc4ccccc4cc3C)ccc2c1,29.5% (inactive)
9,O=C(Nc1ccccc1)Oc1c(Cl)c(Cl)c(Cl)c(Cl)c1Cl,109% (inactive) and 103% (inactive)
10,NC(=O)/C=C/C(=O)c1c(Cl)cccc1Cl,-34.1% (active)
11,S=C(N/N=C/c1ccccn1)Nc1ccccn1,2.59% (active)
12,CC1=CC(O)C2CC1C2(C)C (configuration not stated),108% (inactive)
13,Cc1ccnc2c1ccc1c(C)ccnc12,5.29% (active)
14,O=C(Oc1cccc2cccnc12)c1ccccc1,87.1% (inactive) and 109% (inactive)
15,CC1(C)CC([P+](c2ccccc2)(c2ccccc2)c2ccccc2)=NN1,17.2% (inactive)
16,CCCCCCCCCCCCCCCCN(CC)CC,1.87% (active)

# System: HOP-92 NSCLC
# Assay: as above
# Settings: 10 µM unless noted
row,Compound,growth
1,Oc1ccc(/C=N/NC(=S)Nc2ccccc2)nc1,-0.553% (active)
2,COc1ccccc1OC(=O)Oc1ccccc1OC,108% (inactive) and -0.941% (active)
3,O=C1C=CC(=O)N1C1c2ccccc2-c2ccccc21,67.5% (inactive)
4,O=C(CC1(O)C(=O)Nc2c(Cl)ccc(Cl)c21)c1ccc(Cl)cc1Cl (configuration not stated),92.5% (inactive)
5,Cc1cc2nc(CS)[nH]c2cc1C,88.9% (inactive)
6,O=C(Nc1cccc(Br)c1)Oc1ccc(Cl)c2cccnc12,40.7% [100 µM] (inactive)
7,CN(C)c1ccc(N=Nc2cccc3ccccc23)cc1,74% (inactive)
8,O=[N+]([O-])c1ccc(N=Nc2ccc(O)cc2O)cc1,-18.1% (active)
9,CC(C)(C)CC(C)(C)c1ccc(OCCSC(=N)N)cc1,17.7% (inactive)
10,CCCCCCCCCCCCCCCC[N+](C)(CCO)Cc1cnc[nH]1 (configuration not stated),-55.8% (active)
11,Nc1nc(N)c2nc(CNc3ccc(C(=O)NC(CCC(=O)O)C(=O)O)cc3)cnc2n1 (configuration not stated),69.9% (inactive) and 43.7% (inactive)
12,Cc1ccc2c(ccc3c[n+]4c5ccccc5ccc4n32)c1,-11.1% (active)
13,CN(Cc1cnc2nc(N)nc(N)c2n1)c1ccc(C(=O)NC(CCC(=O)O)C(=O)O)cc1 (configuration not stated),37.1% (inactive)
14,NC(=S)N/N=C\c1nccc2c(C(F)(F)C(F)(F)C(F)(F)F)cccc12,-2.33% (active)
15,CCC(CC)COC(=O)c1ccc(O)c(O)c1,31.1% (inactive)
16,O=C(/C=C/C=C/c1ccccc1)c1ccco1,96.1% (inactive)
17,C/C=C1\SC(=S)NC1=O,94.2% (inactive)

row,Compound,growth
1,O=C(/C=C\c1cc(Br)ccc1O)/C=C/c1cc(Br)ccc1O,-40.1% (active)
2,O=Nc1ccccc1N=O,107% (inactive)
3,COC(=O)Nc1nc2ccc(C(=O)c3ccccc3)cc2[nH]1,65.7% (inactive) and 41.8% (inactive) and 35.3% (inactive)
4,CCCCCC(CCCCC)C(=O)O,78.8% (inactive)
5,Oc1c(Br)c(Br)c(O)c(Br)c1Br,142% (inactive)
6,CCCCCCCCCCCCCCCCOP(=O)([O-])OCC[N+](C)(C)C,-24.8% (active)
7,CC1SC(=S)N(c2ccc(Cl)cc2)C1=O (configuration not stated),77.6% (inactive)
8,Cc1ccc2nc(-[n+]3cc4ccccc4cc3C)ccc2c1,5.49% (active)
9,O=C(Nc1ccccc1)Oc1c(Cl)c(Cl)c(Cl)c(Cl)c1Cl,74.9% (inactive) and 63.8% (inactive)
10,NC(=O)/C=C/C(=O)c1c(Cl)cccc1Cl,-99.3% (active)
11,S=C(N/N=C/c1ccccn1)Nc1ccccn1,-2.58% (active)
12,CC1=CC(O)C2CC1C2(C)C (configuration not stated),100% (inactive) and 78.2% (inactive)
13,Cc1ccnc2c1ccc1c(C)ccnc12,44.7% (inactive)
14,O=C(Oc1cccc2cccnc12)c1ccccc1,91% (inactive) and 110% (inactive)
15,CC1(C)CC([P+](c2ccccc2)(c2ccccc2)c2ccccc2)=NN1,-1.14% (active)
16,CCCCCCCCCCCCCCCCN(CC)CC,-67.9% (active)

# System: NCI-H522 lung
# Assay: as above
# Settings: 10 µM unless noted
row,Compound,growth
1,Oc1ccc(/C=N/NC(=S)Nc2ccccc2)nc1,-14.2% (active)
2,COc1ccccc1OC(=O)Oc1ccccc1OC,85.3% (inactive) and 92.5% (inactive)
3,O=C1C=CC(=O)N1C1c2ccccc2-c2ccccc21,29.4% (inactive)
4,O=C(CC1(O)C(=O)Nc2c(Cl)ccc(Cl)c21)c1ccc(Cl)cc1Cl (configuration not stated),76.2% (inactive)
5,Cc1cc2nc(CS)[nH]c2cc1C,74.7% (inactive)
6,O=C(Nc1cccc(Br)c1)Oc1ccc(Cl)c2cccnc12,-56.5% [100 µM] (active)
7,CN(C)c1ccc(N=Nc2cccc3ccccc23)cc1,95% (inactive)
8,O=[N+]([O-])c1ccc(N=Nc2ccc(O)cc2O)cc1,19.5% (inactive)
9,CC(C)(C)CC(C)(C)c1ccc(OCCSC(=N)N)cc1,48.3% (inactive)
10,CCCCCCCCCCCCCCCC[N+](C)(CCO)Cc1cnc[nH]1 (configuration not stated),-72.2% (active)
11,Nc1nc(N)c2nc(CNc3ccc(C(=O)NC(CCC(=O)O)C(=O)O)cc3)cnc2n1 (configuration not stated),35% (inactive) and 38.7% (inactive)
12,Cc1ccc2c(ccc3c[n+]4c5ccccc5ccc4n32)c1,-33.4% (active)
13,CN(Cc1cnc2nc(N)nc(N)c2n1)c1ccc(C(=O)NC(CCC(=O)O)C(=O)O)cc1 (configuration not stated),29.2% (inactive)
14,NC(=S)N/N=C\c1nccc2c(C(F)(F)C(F)(F)C(F)(F)F)cccc12,-20.7% (active)
15,CCC(CC)COC(=O)c1ccc(O)c(O)c1,-5.6% (active)
16,O=C(/C=C/C=C/c1ccccc1)c1ccco1,38% (inactive)
17,C/C=C1\SC(=S)NC1=O,103% (inactive)

row,Compound,growth
1,O=C(/C=C\c1cc(Br)ccc1O)/C=C/c1cc(Br)ccc1O,-62.9% (active)
2,O=Nc1ccccc1N=O,-60.8% (active)
3,COC(=O)Nc1nc2ccc(C(=O)c3ccccc3)cc2[nH]1,-11.7% (active) and -16.9% (active) and -32.5% (active)
4,CCCCCC(CCCCC)C(=O)O,88.8% (inactive)
5,Oc1c(Br)c(Br)c(O)c(Br)c1Br,-88% (active)
6,CCCCCCCCCCCCCCCCOP(=O)([O-])OCC[N+](C)(C)C,-55.1% (active)
7,CC1SC(=S)N(c2ccc(Cl)cc2)C1=O (configuration not stated),89.8% (inactive)
8,Cc1ccc2nc(-[n+]3cc4ccccc4cc3C)ccc2c1,26.2% (inactive)
9,O=C(Nc1ccccc1)Oc1c(Cl)c(Cl)c(Cl)c(Cl)c1Cl,87.9% (inactive)
10,NC(=O)/C=C/C(=O)c1c(Cl)cccc1Cl,-59.5% (active)
11,S=C(N/N=C/c1ccccn1)Nc1ccccn1,-39.9% (active)
12,CC1=CC(O)C2CC1C2(C)C (configuration not stated),86.2% (inactive) and 92% (inactive)
13,Cc1ccnc2c1ccc1c(C)ccnc12,11.8% (inactive)
14,O=C(Oc1cccc2cccnc12)c1ccccc1,-4.17% (active) and 98.3% (inactive)
15,CC1(C)CC([P+](c2ccccc2)(c2ccccc2)c2ccccc2)=NN1,27.4% (inactive)
16,CCCCCCCCCCCCCCCCN(CC)CC,-82.4% (active)

# Source: PubChem BioAssay (NCI)
